The results in this text go back to PubChem BioAssay (NCI).

Molecules are shown by their SMILES. This is part of a sample that, as a whole, favours compounds with a hit. Of some 79,000 tested, about 15% had one in any assay. Unmarked numbers belong to inactive results. Calls of active or inactive are those of the source. No stated cut-off is given here; in the data, active means growth inhibition above about 70%; inactive means the rest.

The assay in a line: NCI Yeast Anticancer Drug Screen. Data for the mec2-1 strain (AID 157). Particulars: S. cerevisiae mec2-1 strain, at 50.0 µM (retest, dose inferred, filed as 5.0), hits give high values. The method in brief: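 Readout is yeast growth inhibition, normalised to vehicle-treated controls, in the mec2-1 strain exposed to compound.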
In the case of `CCC(c1ccc(OC)cc1)C(O)(CC)c1ccc(OC)cc1` (stereo not given), the growth inhibition is 99% (active). The same measure for `Cc1c(Cl)c(S(N)(=O)=O)cc2c1NC=NS2(=O)=O`: 2%; for `CCCCCCCCNc1ncnc2c1cnn2C`: 83% (active). The same measure for `Cc1cc(N)c(C)c2c1[nH]c1ccc(Br)cc12`: 89% (active); for `C(=C\c1cnnc2ccccc12)/c1ccco1`: 33%; for `Cc1cc(N(CCCCl)CCCCl)ccc1C=Nc1cccc(Cl)c1`: 12%. The same measure for `CCC[CH2][Sn]([CH2]CCC)([O]C(=O)c1cc(F)ccc1F)[O]C(=O)c1cc(F)ccc1F`: 25%; for `O=[N+]([O-])c1ccc(N2N=NC(CN3CCOCC3)C2N2CCOCC2)cc1` (stereo not given): 23%; for `O=CC(I)=C(c1ccccc1)c1ccccc1`: 13%. As for `CCC/C(=N\O)S(=O)(=O)c1ccc(NN=O)nc1`, the growth inhibition was 1%. As for `COc1cc(Cc2n[nH]c(=S)n2-c2ccccc2)c(S(N)(=O)=O)cc1OC`, the growth inhibition is 4%. The same measure for `CC(=O)Nc1ccc(C(C)(C)c2ccc(C)cc2)cc1`: 98% (active); for `CC(C)=NOc1ccc([N+](=O)[O-])cc1[N+](=O)[O-]`: 81% (active); for `CC(=O)Nc1ccc2c(c1)C(S)c1ccccc1-2` (stereo not given): 27%.

For `CCN1CC(=O)N(C)C1=S`, the growth inhibition was -19%. As to `[O-][n+]1c(-c2ccccc2)c(Cl)c(-c2ccccc2)n1O`, the growth inhibition is 94% (active). The same measure for `CCCCCCCCCCCCCCCCN(C)c1ccc(S(=O)(=O)O)cc1[N+](=O)[O-]`: 71% (active); for `Cc1ccc2c(c1)-c1c(c3c(c4c1-c1cc(C)ccc1CC4)C(=O)OC3=O)CC2`: 43%. Turning to `C[N+](C)(CCO)Cc1ccccc1`, the growth inhibition is 0%.

Consider `CCOC(=O)C(C)(C)Oc1ccc2c(=O)cc(-c3ccccc3)oc2c1`, for which the growth inhibition was 96% (active).

For the compound `CS(=O)c1cc(=O)c2ccccc2s1` (stereo not given), the growth inhibition was 73% (active).

For `COC(=O)c1c[nH]c2ccc(Br)cc12`, the growth inhibition was 43%. The same measure for `CCCCN1C(=O)C(=O)N(c2ccccc2)C1=O`: 12%; for `Cc1cc(N)c2cc(OCCOc3ccc4nc(C)cc(N)c4c3)ccc2n1`: 94% (active); for `Cc1c2c(c(C)c3c4c(oc13)CCCC4)C=NCC2`: 41%.

Take `CCCC(c1ccc(O)cc1)c1ccc(O)cc1`: the growth inhibition is 99% (active).

As for `CC(C)=NNc1ncnc2nc[nH]c12`, the growth inhibition is -11%. Under `Clc1ccc(C2=Nc3ccccc3SC(c3ccc(Cl)c(Cl)c3)C2)c(Cl)c1` (stereo not given) stands 12%; under `N#Cc1c(Cl)nsc1-c1ccc([N+](=O)[O-])cc1`, 65%; under `C=CCSc1nc2ccccc2c(=O)n1Cc1ccco1`, 36%.

Take `COC(=O)CSc1nc2[nH]c(SC)c(C(N)=O)c2c(=O)n1-c1ccccc1`: the growth inhibition was -22%. The same measure for `Cc1cc2oc3c(ccc(=O)n3C)c(=O)c2c(C)c1Cl`: 23%; for `CC(=O)SC1C(=O)N(C)C(SC(C)=O)C(=O)N1C` (stereo not given): 11%.

Consider `CCCCCCCCCCCCCCCCOCC(Cl)COP(=O)(O)OP(=O)(O)OCC1OC(n2cc(C)c(=O)[nH]c2=O)CC1O` (stereo not given), for which the growth inhibition is 94% (active). Under `CCCCCCCCCCNC(=O)CBr` stands 100% (active). Under `O=Cc1c(Cn2ccnc2)c2cc([N+](=O)[O-])ccc2n1Cc1ccccc1` stands 39%. The same measure for `C=C(C)C1CC2=C(O1)C(=O)c1ccccc1C2=O` (stereo not given): 95% (active); for `CC(C)C1=CC2=CCC3C(C)(C(=O)O)CCCC3(C)C2CC1` (stereo not given) (tested in a mixture with another compound): 96% (active). For the compound `ClCC1CSC2(CCCCC2)O1` (stereo not given), the growth inhibition was -16%. On to `Oc1cccc2ccc(SSc3ccc4cccc(O)c4n3)nc12`, for which the growth inhibition is 95% (active).
